Test results: the supplement of paper PMC7411054

Experiments:
Experiment in all cases: phenotypically active (imaging signature differs from DMSO and reproducible) at any of 0.3-9 uM (binary (1 = active, 0 = inactive)); higher = active
Conditions in all cases: treatment time: 24 h
A549-ACTB-RAB5A = system: A549-ACTB-RAB5A
Procedure, shortened: (§1)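 The reporter lines, fifteen in total and built by gene editing in A549, HepG2 and WPMY1 cells, used BFP for segmentation alongside GFP and RFP/FusionRed markers. Each was treated at 0.3, 1, 3 or 9 µM for 24 h in four wells and then imaged live, with live-cell features normalised to solvent control wells. Deviation meant ≥3 of 4 wells beyond the 95th percentile of control Euclidean distances; reproducibility meant a median replicate Pearson correlation above the 95th percentile of non-replicates. Only conditions meeting both were scored as phenotypically active.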

A549-CANX-COX4 = system: A549-CANX-COX4
Procedure, shortened: as §1

A549-GM130-SQSTM1 = system: A549-GM130-SQSTM1
Procedure, shortened: as §1

A549-TP53BP1-CLTA = system: A549-TP53BP1-CLTA
Procedure, shortened: as §1

A549-TUBA1B-RELA = system: A549-TUBA1B-RELA
Procedure, shortened: as §1

HepG2-ACTB-RAB5A = system: HepG2-ACTB-RAB5A
Procedure, shortened: as §1

HepG2-CANX-COX4 = system: HepG2-CANX-COX4
Procedure, shortened: as §1

HepG2-GM130-SQSTM1 = system: HepG2-GM130-SQSTM1
Procedure, shortened: as §1

HepG2-TP53BP1-CLTA = system: HepG2-TP53BP1-CLTA
Procedure, shortened: as §1

HepG2-TUBA1B-RELA = system: HepG2-TUBA1B-RELA
Procedure, shortened: as §1

WPMY1-ACTB-RAB5A = system: WPMY1-ACTB-RAB5A
Procedure, shortened: as §1

WPMY1-CANX-COX4 = system: WPMY1-CANX-COX4
Procedure, shortened: as §1

WPMY1-GM130-SQSTM1 = system: WPMY1-GM130-SQSTM1
Procedure, shortened: as §1

WPMY1-TP53BP1-CLTA = system: WPMY1-TP53BP1-CLTA
Procedure, shortened: as §1

WPMY1-TUBA1B-RELA = system: WPMY1-TUBA1B-RELA
Procedure, shortened: as §1

Measured: phenotypically active

CC(C)(Oc1ccc(C2CC2(Cl)Cl)cc1)C(=O)O (stereo not given) [ciprofibrate]
inactive: A549-ACTB-RAB5A 0 | A549-CANX-COX4 0 | A549-GM130-SQSTM1 0 | A549-TP53BP1-CLTA 0 | A549-TUBA1B-RELA 0 | HepG2-ACTB-RAB5A 0 | HepG2-CANX-COX4 0 | HepG2-GM130-SQSTM1 0 | HepG2-TP53BP1-CLTA 0 | HepG2-TUBA1B-RELA 0 | WPMY1-ACTB-RAB5A 0 | WPMY1-CANX-COX4 0 | WPMY1-GM130-SQSTM1 0 | WPMY1-TP53BP1-CLTA 0 | WPMY1-TUBA1B-RELA 0

CCCCCCCCCCCCCCCCCCc1ccc(C(=O)/C=C/C(=O)O)cc1
inactive: A549-ACTB-RAB5A 0 | A549-CANX-COX4 0 | A549-GM130-SQSTM1 0 | A549-TP53BP1-CLTA 0 | A549-TUBA1B-RELA 0 | HepG2-ACTB-RAB5A 0 | HepG2-CANX-COX4 0 | HepG2-GM130-SQSTM1 0 | HepG2-TP53BP1-CLTA 0 | HepG2-TUBA1B-RELA 0 | WPMY1-ACTB-RAB5A 0 | WPMY1-CANX-COX4 0 | WPMY1-GM130-SQSTM1 0 | WPMY1-TP53BP1-CLTA 0 | WPMY1-TUBA1B-RELA 0

N=C(N)NN=Cc1c(Cl)cccc1Cl [guanabenz]
inactive: A549-ACTB-RAB5A 0 | A549-CANX-COX4 0 | A549-GM130-SQSTM1 0 | A549-TP53BP1-CLTA 0 | A549-TUBA1B-RELA 0 | HepG2-ACTB-RAB5A 0 | HepG2-CANX-COX4 0 | HepG2-GM130-SQSTM1 0 | HepG2-TP53BP1-CLTA 0 | HepG2-TUBA1B-RELA 0 | WPMY1-ACTB-RAB5A 0 | WPMY1-CANX-COX4 0 | WPMY1-GM130-SQSTM1 0 | WPMY1-TP53BP1-CLTA 0 | WPMY1-TUBA1B-RELA 0

NS(=O)(=O)c1cc(C2(O)NC(=O)c3ccccc32)ccc1Cl (stereo not given) [chlorthalidone]
inactive: A549-ACTB-RAB5A 0 | A549-CANX-COX4 0 | A549-GM130-SQSTM1 0 | A549-TP53BP1-CLTA 0 | A549-TUBA1B-RELA 0 | HepG2-ACTB-RAB5A 0 | HepG2-CANX-COX4 0 | HepG2-GM130-SQSTM1 0 | HepG2-TP53BP1-CLTA 0 | HepG2-TUBA1B-RELA 0 | WPMY1-ACTB-RAB5A 0 | WPMY1-CANX-COX4 0 | WPMY1-GM130-SQSTM1 0 | WPMY1-TP53BP1-CLTA 0 | WPMY1-TUBA1B-RELA 0

COc1cc(C=O)c([N+](=O)[O-])cc1OC
inactive: A549-ACTB-RAB5A 0 | A549-CANX-COX4 0 | A549-GM130-SQSTM1 0 | A549-TP53BP1-CLTA 0 | A549-TUBA1B-RELA 0 | HepG2-ACTB-RAB5A 0 | HepG2-CANX-COX4 0 | HepG2-GM130-SQSTM1 0 | HepG2-TP53BP1-CLTA 0 | HepG2-TUBA1B-RELA 0 | WPMY1-ACTB-RAB5A 0 | WPMY1-CANX-COX4 0 | WPMY1-GM130-SQSTM1 0 | WPMY1-TP53BP1-CLTA 0 | WPMY1-TUBA1B-RELA 0

C[C@H](CCC(=O)NCC(=O)O)[C@H]1CC[C@H]2[C@@H]3[C@H](O)C[C@@H]4C[C@H](O)CC[C@]4(C)[C@H]3C[C@H](O)[C@]12C [Glycocholic acid]
inactive: A549-ACTB-RAB5A 0 | A549-CANX-COX4 0 | A549-GM130-SQSTM1 0 | A549-TP53BP1-CLTA 0 | A549-TUBA1B-RELA 0 | HepG2-ACTB-RAB5A 0 | HepG2-CANX-COX4 0 | HepG2-GM130-SQSTM1 0 | HepG2-TP53BP1-CLTA 0 | HepG2-TUBA1B-RELA 0 | WPMY1-ACTB-RAB5A 0 | WPMY1-CANX-COX4 0 | WPMY1-GM130-SQSTM1 0 | WPMY1-TP53BP1-CLTA 0 | WPMY1-TUBA1B-RELA 0

NCC[C@H](O)C(=O)N[C@H]1C[C@@H](N)[C@H](O[C@H]2O[C@H](CN)[C@@H](O)[C@H](O)[C@H]2O)[C@@H](O)[C@@H]1O[C@H]1O[C@H](CO)[C@@H](O)[C@H](N)[C@H]1O [Amikacin hydrate]
inactive: A549-ACTB-RAB5A 0 | A549-CANX-COX4 0 | A549-GM130-SQSTM1 0 | A549-TP53BP1-CLTA 0 | A549-TUBA1B-RELA 0 | HepG2-ACTB-RAB5A 0 | HepG2-CANX-COX4 0 | HepG2-GM130-SQSTM1 0 | HepG2-TP53BP1-CLTA 0 | HepG2-TUBA1B-RELA 0 | WPMY1-ACTB-RAB5A 0 | WPMY1-CANX-COX4 0 | WPMY1-GM130-SQSTM1 0 | WPMY1-TP53BP1-CLTA 0 | WPMY1-TUBA1B-RELA 0

O=C(/C=C\c1ccc(O)c(O)c1)O[C@H]1C[C@](OC(=O)/C=C/c2ccc(O)c(O)c2)(C(=O)O)C[C@H](O)[C@H]1O [Cynarin]
inactive: A549-ACTB-RAB5A 0 | A549-CANX-COX4 0 | A549-GM130-SQSTM1 0 | A549-TP53BP1-CLTA 0 | A549-TUBA1B-RELA 0 | HepG2-ACTB-RAB5A 0 | HepG2-CANX-COX4 0 | HepG2-GM130-SQSTM1 0 | HepG2-TP53BP1-CLTA 0 | HepG2-TUBA1B-RELA 0 | WPMY1-ACTB-RAB5A 0 | WPMY1-CANX-COX4 0 | WPMY1-GM130-SQSTM1 0 | WPMY1-TP53BP1-CLTA 0 | WPMY1-TUBA1B-RELA 0

CCN(Cc1ccncc1)C(=O)C(CO)c1ccccc1 (stereo not given) [tropicamide]
inactive: A549-ACTB-RAB5A 0 | A549-CANX-COX4 0 | A549-GM130-SQSTM1 0 | A549-TP53BP1-CLTA 0 | A549-TUBA1B-RELA 0 | HepG2-ACTB-RAB5A 0 | HepG2-CANX-COX4 0 | HepG2-GM130-SQSTM1 0 | HepG2-TP53BP1-CLTA 0 | HepG2-TUBA1B-RELA 0 | WPMY1-ACTB-RAB5A 0 | WPMY1-CANX-COX4 0 | WPMY1-GM130-SQSTM1 0 | WPMY1-TP53BP1-CLTA 0 | WPMY1-TUBA1B-RELA 0

CC(C)(Sc1ccc(CCN(CCCCC2CCCCC2)C(=O)NC2CCCCC2)cc1)C(=O)O
inactive: A549-ACTB-RAB5A 0 | A549-CANX-COX4 0 | A549-GM130-SQSTM1 0 | A549-TP53BP1-CLTA 0 | A549-TUBA1B-RELA 0 | HepG2-ACTB-RAB5A 0 | HepG2-CANX-COX4 0 | HepG2-GM130-SQSTM1 0 | HepG2-TP53BP1-CLTA 0 | HepG2-TUBA1B-RELA 0 | WPMY1-ACTB-RAB5A 0 | WPMY1-CANX-COX4 0 | WPMY1-GM130-SQSTM1 0 | WPMY1-TP53BP1-CLTA 0 | WPMY1-TUBA1B-RELA 0

C#C[C@]1(O)CC[C@H]2[C@@H]3CCc4cc(OC5CCCC5)ccc4[C@H]3CC[C@@]21C [quinestrol]
inactive: A549-ACTB-RAB5A 0 | A549-CANX-COX4 0 | A549-GM130-SQSTM1 0 | A549-TP53BP1-CLTA 0 | A549-TUBA1B-RELA 0 | HepG2-ACTB-RAB5A 0 | HepG2-CANX-COX4 0 | HepG2-GM130-SQSTM1 0 | HepG2-TP53BP1-CLTA 0 | HepG2-TUBA1B-RELA 0 | WPMY1-ACTB-RAB5A 0 | WPMY1-CANX-COX4 0 | WPMY1-GM130-SQSTM1 0 | WPMY1-TP53BP1-CLTA 0 | WPMY1-TUBA1B-RELA 0

NC(=O)C(c1ccccc1)(c1ccc(F)cc1)c1ccc(F)cc1 [senicapoc]
inactive: A549-ACTB-RAB5A 0 | A549-CANX-COX4 0 | A549-GM130-SQSTM1 0 | A549-TP53BP1-CLTA 0 | A549-TUBA1B-RELA 0 | HepG2-ACTB-RAB5A 0 | HepG2-CANX-COX4 0 | HepG2-GM130-SQSTM1 0 | HepG2-TP53BP1-CLTA 0 | HepG2-TUBA1B-RELA 0 | WPMY1-ACTB-RAB5A 0 | WPMY1-CANX-COX4 0 | WPMY1-GM130-SQSTM1 0 | WPMY1-TP53BP1-CLTA 0 | WPMY1-TUBA1B-RELA 0
